Screening results (PubChem BioAssay)
JMJD2A Tudor inh – inhibitors of human JMJD2A Tudor domain; actives 4.4% (n = 390,000); Potency, µM (highest dose often 114 µM), for inactives: at the highest dose activity change, negative = inhibition, usual class: inhibitors; AlphaScreen JMJD2A-Tudor / H3K4me3 peptide binding; O75164; note: % is set by controls: 0 for no effect and ±100 for the full control effect; nearly all actives have a fitted effect of over 50% in size
Target sequence (O75164 whole entry, looked up, the tested form may be a part): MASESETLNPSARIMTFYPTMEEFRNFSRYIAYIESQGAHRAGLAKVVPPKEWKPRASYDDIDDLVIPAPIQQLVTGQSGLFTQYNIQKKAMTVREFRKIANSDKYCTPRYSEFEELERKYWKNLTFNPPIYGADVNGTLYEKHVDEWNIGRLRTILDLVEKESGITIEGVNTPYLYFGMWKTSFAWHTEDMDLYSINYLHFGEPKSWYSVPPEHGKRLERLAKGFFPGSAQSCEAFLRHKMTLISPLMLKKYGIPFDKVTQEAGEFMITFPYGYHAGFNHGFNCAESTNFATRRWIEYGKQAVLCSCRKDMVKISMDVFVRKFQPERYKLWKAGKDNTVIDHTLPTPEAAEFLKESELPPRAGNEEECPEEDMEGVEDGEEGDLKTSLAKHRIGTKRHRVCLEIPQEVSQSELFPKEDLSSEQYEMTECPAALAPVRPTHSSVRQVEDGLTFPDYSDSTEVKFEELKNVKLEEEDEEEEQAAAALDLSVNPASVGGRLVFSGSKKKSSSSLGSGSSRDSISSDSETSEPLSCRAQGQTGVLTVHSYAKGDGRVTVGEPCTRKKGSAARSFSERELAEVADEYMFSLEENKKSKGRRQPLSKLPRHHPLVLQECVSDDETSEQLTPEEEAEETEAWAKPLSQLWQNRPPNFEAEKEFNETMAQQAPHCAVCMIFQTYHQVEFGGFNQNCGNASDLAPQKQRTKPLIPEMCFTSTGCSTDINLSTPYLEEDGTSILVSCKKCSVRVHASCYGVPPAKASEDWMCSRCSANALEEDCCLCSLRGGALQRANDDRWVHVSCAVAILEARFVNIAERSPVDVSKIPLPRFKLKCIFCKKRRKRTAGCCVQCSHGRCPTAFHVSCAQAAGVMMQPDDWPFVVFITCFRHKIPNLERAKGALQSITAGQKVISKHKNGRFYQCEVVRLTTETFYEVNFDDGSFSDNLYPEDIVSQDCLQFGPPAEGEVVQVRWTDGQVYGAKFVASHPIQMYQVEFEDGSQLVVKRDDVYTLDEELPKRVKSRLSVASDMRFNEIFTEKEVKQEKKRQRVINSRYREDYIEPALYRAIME
G9a inh – inhibitors of human histone lysine methyltransferase G9a; Potency, µM (series often up to 102 µM), inactives show top-dose activity, negative = inhibition, usual class: inhibitors; G9a H3K9 monomethylation, AlphaScreen, 2 h; actives 8.8% (n = 350,000); Q96KQ7; note: % is set by controls: 0 for no effect and ±100 for the full control effect; nearly all actives have a fitted effect of over 75% in size
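Using a bead-based AlphaScreen, monomethylated H3K9 product from 2 h room-temperature reactions (G9a 20 nM, peptide 500 nM, SAM 20 uM) was detected with 0.5 ug/mL rabbit anti-H3K9me1 antibody.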
VDR inhibitor – blocks the human vitamin D receptor | P11473 | VDR-SRC2-3 peptide fluorescence polarization, 2 h | Potency, µM, for inactives: max response, negative = inhibition, actives largely listed as inhibitors | actives 0.93% (n = 400,000) | AID 504847; note: % is set by controls: 0 for no effect and ±100 for the full control effect
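Signal is fluorescence polarization, reporting how far test compounds block the interaction of VDR with the SRC2-3 coregulator peptide after a 2 h room-temperature incubation.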
PLK1 PBD block – blocks phosphopeptide binding to human PLK1 polo-box domain. Potency, µM, for the others: max response, negative = inhibition, actives largely listed as inhibitors. Plk1 PBD binding of FITC phosphopeptide, fluorescence polarization. actives 2.8% (n = 360,000). AID 720504; note: series mostly up to about 57 µM; % is set by controls: 0 for no effect and ±100 for the full control effect; nearly all actives have a fitted effect of over 65% in size
HP1b binding inh – HP1-beta chromodomain-methylated histone interaction inhibition. AID 540317. actives 0.56% (n = 390,000). AlphaScreen HP1-beta / biotin-H3K9me3 peptide binding. Potency, µM (series often up to 114 µM), for the others: top-dose activity change, negative = inhibition, most hits filed as inhibitors. P83916; note: nearly all actives have a fitted effect of over 70% in size
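AlphaScreen: HP1-beta (50 nM) preformed 30 min with biotin-H3(1-18)K9me3 peptide (50 nM) in PBS pH 7.4, 0.01% Tween-20. Compound added for 30 min at RT, then streptavidin donor/nickel chelate acceptor beads (10 ug/mL) for 30 min.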
BAZ2B block – BAZ2B (human) inhibition. Q9UIF8. AlphaScreen BAZ2B-H3K14Ac peptide displacement. Potency, µM (highest dose often 114 µM), for the others: at the highest dose activity change, negative = inhibition, actives largely listed as inhibitors. actives 4.4% (n = 360,000). AID 504333; note: % is set by controls: 0 for no effect and ±100 for the full control effect; nearly all actives have a fitted effect of over 60% in size
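Compounds, titrated to a top concentration of 110 uM, were incubated 30 min at room temperature with preformed BAZ2B/acetyl-K14 H3 peptide complex (50 nM each). Proximity signal was measured by AlphaScreen after 20 min with beads.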
* hit, by the source's call; ? = inconclusive; / = no result given; [ ] = another dose, or the depositor's remark. Only some compounds are listed: those with a hit (about 11% of all), similar ones and a draw of the others. Calls come from the whole dose curve; as a rule, active = well fitted curve in the direction sought with a large enough effect; inconclusive = small, poorly fitted or top-dose-only effect, or another doubt; inactive = no such curve, though single readings can be large; an effect the other way counts as inactive or inconclusive. Potency is the fitted concentration of half-maximal effect.

SMILES | JMJD2A Tudor inh | G9a inh | VDR inhibitor | PLK1 PBD block | HP1b binding inh | BAZ2B block
COCCCNC(=O)Cc1c(C)c2cc3c(cc2oc1=O)OC(C)(C)CC3 | -9.0% | 23.4% | -9.7% | -4.8% | 25.6% | -14.0%
CC(=O)Nc1ccc(NC(=O)C(C)OC(=O)c2ccc(-n3cnnn3)cc2)cc1 (stereo not drawn) | -24.8% | 16.0%[2.33 µM] | -2.6% | -4.8% | 26.7% | 7.2%
CC(=O)OC[C@H]1O[C@@H](n2ncc(=O)[nH]c2=O)[C@H](OC(C)=O)[C@@H]1OC(C)=O | -2.2% | -14.6%[59 µM] | 20.9% | -8.9% | 27.3% | -17.3%
O=S1(=O)N=C(Oc2cccc(Cl)c2)c2ccccc21 | -35.4%[162 µM] | / | / | / | / | /
CCC(=O)Nc1ccc(OCc2nc3ccccc3s2)cc1 | -30.8% | 10µM* | ? | 16.8µM* | -26.2% | /
CCN(CC)CCN(C(=O)/C=C/c1cccs1)c1nc2ccc(OC)cc2s1 | -1.2% | / | -29.0% | 6.4% | 21.9% | /
Cc1ccc(NCN2C(=O)c3ccccc3C2=O)cc1Cl | / | / | / | -2.0% | / | /
Cc1ccc(C2=NN=C(NC(=O)CSc3nc(C)cc(C)n3)SC2)cc1 | / | 28.2µM* | / | / | / | -36.0%
Cc1nc(S/C(=C\c2ccc(-c3ccc(C(=O)O)c(Cl)c3)o2)C(=O)O)n[nH]1 | 25.1µM* | 3.98µM* | ? | ? | 20µM* | 14.1µM*
CCCN(Cc1nnc(-c2ccccc2Cl)o1)C(=O)c1oc2ccccc2c1C | 21.9% | 12.7%[59 µM] | -14.9% | -7.3% | 65.8% | 11.4%
COc1cccc(C(=O)/C=C/c2ccc(N3CCCCC3)c([N+](=O)[O-])c2)c1 | 39.8µM* | 7.08µM* | ? | -10.1% | ? | 10µM*
O=C(Oc1cccc(C(=S)N2CCOCC2)c1)c1ccc([N+](=O)[O-])cc1[N+](=O)[O-] | -35.5% | 25.1µM* | 5.4% | ? | ? | ?
COc1cc(C#Cc2c(-c3cncn3C)n(C)c3ccc(-c4ccc(OC)c(OC)c4)cc23)cc(OC)c1 | 44.7µM* | -3.5%[0.501 µM] | -18.2% | -3.0% | -8.7% | ?
CCOc1ccc(NC(=O)CN2C(=O)c3ccccc3Sc3ccc(C(=O)OC)cc32)cc1 | -3.2% | 7.4%[59 µM] | -4.5% | / | 24.6%[57 µM] | 3.3%
CC([NH2+][O-])C(C)(C)NO (stereo not drawn) | 22.4µM* | 17.8µM* | 6.8% | 0.0% | ? | ?
O=c1ccc(-c2ccc(S(=O)(=O)Nc3cccc(Br)c3)o2)n[nH]1 | -5.2% | ? | 9.7% | -12.8% | 46.0% | -25.5%
Cc1ccc(OCC(=O)N2CCN(C(=O)c3ccc([N+](=O)[O-])cc3)CC2)cc1 | -6.6% | 50.1µM* | -12.8% | -9.3% | 13.8% | -7.0%
Cc1cc(/C=N/NC(=O)c2cccc(N(C)C)c2)c(C)n1-c1cc(C(=O)O)cc(C(=O)O)c1 | 39.8µM* | 11.2µM* | 28.2% | ? | 31.6µM* | /
O=C(c1ccc(N2CCN(C(=O)c3ccc(F)c(F)c3)CC2)cc1)c1cccc(F)c1 | 9.6% | 21.8% | -1.8% | 2.4% | 53.3% | -24.4%
Cc1occc1C(=O)NNC(=O)Nc1ccc(Cl)c(Cl)c1 | 50.1µM* | 0.3%[59 µM] | ? | 6.7µM* | -7.7% | -3.5%
CC(C)(C)Nc1cccccc1=O | -9.2%[11.4 µM] | 44.7µM* | -8.5% | -15.7% | 41.6% | -2.9%
CCOc1ccccc1OCCCC(=O)N(CC)CC(=O)Nc1ccc(NC(C)=O)cc1 | -9.7% | 50.1µM* | 3.4% | 0.9% | 13.5% | 8.5%
CCOC(=O)c1ccc2[nH]c(C)c(C)c2c1 | ? | / | -7.0% | -3.9% | ? | /
CCOC(=O)C1(CCCc2ccccc2)CCN(Cc2cnn(C)c2)CC1 | -6.3% | -5.6% | 5.2% | -0.6% | 38.4% | 2.0%
NC(=S)n1[nH]c(-c2ccc([N+](=O)[O-])cc2)c(N=Nc2ccccc2[N+](=O)[O-])c1=O | ? | 0.9% | -21.6% | -27.9% | -5.8% | 39.8µM*
SMILES | JMJD2A Tudor inh | G9a inh | VDR inhibitor | PLK1 PBD block | HP1b binding inh | BAZ2B block
Cc1ccc([N+](=O)[O-])cc1S(=O)(=O)Nc1ccc(C(=O)N(C)C)cc1 | 6.2% | 3.4% | 14.9% | -5.2% | 53.5% | -34.4%
Cc1nc(SCc2cccc(Oc3ccccc3)c2)n[nH]1 | -10.6% | -3.4% | -3.1% | 3.0% | 31.5% | 1.8%
CCCCOC(=O)C1CCCC(C(=O)OCCCC)N1 (stereo not drawn) | -30.7% | 50.1µM* | 2.0% | -2.3% | 37.7% | -1.1%
Cc1cc2c(cc1C)CN(c1ccccc1)C2 | ? | 7.08µM* | -0.7% | -12.4% | 24.5% | -27.1%
Cc1ccc(C)c(S(=O)(=O)NCCN2CCOCC2)c1 | -1.4% | 25.5%[0.501 µM] | 9.0% | 3.4% | 35.0% | -8.1%
S=c1[nH]c2cnc(Cl)nc2[nH]1 | 39.8µM* | / | ? | 23.8µM* | 2.5% | /
COc1ccc(S(=O)(=O)N(C)CC(=O)NCC2CCCO2)cc1OC (stereo not drawn) | -14.0% | 13.5% | 9.1% | 0.9% | 12.4% | -0.6%
COc1cccc(NC(=O)CN(C)CC(=O)NC(C)c2ccccc2)c1 (stereo not drawn) | -1.4% | 70.8µM* | 11.6% | 3.1% | 30.5% | 6.3%
N#CCC(=O)N/N=C\c1cc(Br)ccc1OC/C=C/c1ccccc1 | -4.8% | 14.6% | 47.3% | -3.2% | 50.0% | -24.2%
CC(=O)Oc1c(C)c(=O)n(C)c2ccccc12 | -0.7% | 7.6%[59 µM] | -12.1% | -10.6% | 18.1% | 3.1%
COc1cc(NC(=O)c2ccc(C(=O)Nc3cc(OC)c(Cl)cc3OC)cc2)c(OC)cc1Cl | -17.0% | -0.4%[59 µM] | -3.5% | / | 16.7% | -0.6%
Cc1cc(-c2n[nH]c(=S)n2-c2ccc(F)cc2)nn1C | 25.1µM* | ? | 14.1% | -16.9% | 25.2% | -6.1%
CN(C)CCN1C(=O)C(=O)/C(=C(/O)c2ccc(F)cc2)C1c1ccccc1F (stereo not drawn) | -21.1% | 79.4µM* | -7.8% | -6.8% | 13.5% | -34.8%
COc1cc(OC)cc(C(=O)NNC(=S)NCc2ccco2)c1 | -25.5% | 47.8%[12.7 µM] | -2.2% | -14.3% | 18.8% | -25.3%
Cc1cccc2c3c([nH]c12)CCNC3 | ? | -4.5%[0.501 µM] | ? | 23.8µM* | -9.6% | -36.2%
Cc1cc(C)nc(N(C#N)S(=O)(=O)c2ccc(Br)cc2)n1 | / | -33.2%[59 µM] | / | / | / | ?
COc1cc(Cn2ccnc2)c(OC)cc1Cn1ccnc1 | -35.3% | ? | -9.9% | -14.6% | 6.4% | 79.4µM*
